# Measured values: the supplement of paper PMC8728848
# Many of the other results were omitted from the sample, so the strongest signals are more common in it than they were.
# B1: Pbx2 (Cryptococcus neoformans) (protein)
# chain: AVSPLPSSTELVFYSQKRRRRRICSTATGSLSTPDPTRMTSDPYKRVGMRFSSVPRLLITFLSLLLLVSAAPPCVRFADYDSINQMFIDGGPGTKVLLCPNRLYRLSGPIIFTAADQEIATYGYPTGSERAVLRVEGRNTATAIQGDCRRCARVSVKNLVVDGNRKKLGRMRDFQLATGLVVLGGNEGQSIQNSWIKNPRGFTAIHIREGDKLQCSGARVEKNEIGPVGEEYDPEKDGDDPEMSPLGRPLADGVSIACRDSFIRDNTFRDNTDAAIVVYCSPGTLIHANHIFAQSLSAMAGILMVDSTPFNGDYTGTVVRSNIIDAVSRTIRVGIGIGPTVWSDDTETILTGGSVIGNGLKGRYMGYGIAAAGLKQWTIKDNWDEAKHEGRKSARCFDEPVNPDPIGLLYNRPTMEDCTVQSGFADHDFQYLVCIDGLYDKTNPPKHDPAPLAHDPSPTNAQEDNTVQQDGGDSKSKSIEQPREASDIEAEPSVEKMFSTGSEMMDDVLEHSHQRMHEVIDHLSRRIDILGAASAGKGSGDSKISEVLDPAMSSHLEKLQRKIEHLEFSLRSQIETAIQLRSAIQGWDQEMALVTDWEYDILLDVRHKLELSSYPHDQPLDPRLMRGQSYLNNEAVLVDDHSHPSLEGENLRAMSDRARLNANEEA
# Experiments:
# Assay in all cases: glycan array binding signal (z-score within array); higher = stronger binding
# Conditions in all cases: glycan notation: IUPAC condensed, linker removed
# [1] = molecular target: Fuc(a1-2)Gal(b1-4)[Fuc(a1-3)]GlcNAc(b1-3)GalNAc
# Summary of the method: (§1)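 Negative Z-scores can be read as non-binding. The Z-score is calculated within each array and then averaged across arrays of one protein sequence at different concentrations or buffers and across linkers. Arrays, 3228 in all, were curated from the Consortium for Functional Glycomics database and kept only where the protein sequence was available.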
# [2] = molecular target: Fuc(a1-2)Gal6S(b1-3)GlcNAc6S
# Summary of the method: as §1
# [3] = molecular target: Fuc(a1-2)Gal6S(b1-4)Glc
# Summary of the method: as §1
# [4] = molecular target: Fuc(a1-2)[Gal(a1-3)]Gal(b1-3)GlcNAc(b1-2)Man(a1-3)[Fuc(a1-2)[Gal(a1-3)]Gal(b1-3)GlcNAc(b1-2)Man(a1-6)]Man(b1-4)GlcNAc(b1-4)GlcNAc
# Summary of the method: as §1
# [5] = molecular target: Fuc(a1-2)[Gal(a1-3)]Gal(b1-3)GlcNAc(b1-3)GalNAc
# Summary of the method: as §1
# [6] = molecular target: Fuc(a1-3)[Gal(b1-4)]GlcNAc
# Summary of the method: as §1
# [7] = molecular target: Fuc(a1-3)[Gal(b1-4)]GlcNAc(b1-2)Man
# Summary of the method: as §1
# [8] = molecular target: Fuc(a1-3)[Gal(b1-4)]GlcNAc(b1-2)Man(a1-3)[Fuc(a1-3)[Gal(b1-4)]GlcNAc(b1-2)Man(a1-6)]Man(b1-4)GlcNAc(b1-4)GlcNAc
# Summary of the method: as §1
# [9] = molecular target: Fuc(a1-3)[Gal3S(b1-4)]GlcNAc
# Summary of the method: as §1
# [10] = molecular target: Fuc(a1-3)[GalNAc(b1-4)]GlcNAc
# Summary of the method: as §1
# [11] = molecular target: Gal(a1-3)Gal(b1-3)[Fuc(a1-4)]GlcNAc(b1-2)Man(a1-3)[Gal(a1-3)Gal(b1-3)[Fuc(a1-4)]GlcNAc(b1-2)Man(a1-6)]Man(b1-4)GlcNAc(b1-4)GlcNAc
# Summary of the method: as §1
# [12] = molecular target: Gal(a1-3)Gal(b1-4)GlcNAc
# Summary of the method: as §1
# [13] = molecular target: Gal(b1-3)GlcNAc(b1-2)Man(a1-3)[GlcNAc(b1-4)][Gal(b1-3)GlcNAc(b1-2)Man(a1-6)]Man(b1-4)GlcNAc(b1-4)GlcNAc
# Summary of the method: as §1
# [14] = molecular target: Gal(b1-3)GlcNAc(b1-3)GalNAc
# Summary of the method: as §1
# [15] = molecular target: Gal(b1-4)GlcNAc(b1-3)Gal(b1-3)GlcNAc
# Summary of the method: as §1
# [16] = molecular target: Gal(b1-4)GlcNAc(b1-3)Gal(b1-4)GlcNAc(b1-2)Man(a1-3)[Gal(b1-4)GlcNAc(b1-3)Gal(b1-4)GlcNAc(b1-2)Man(a1-6)]Man(b1-4)GlcNAc(b1-4)GlcNAc
# Summary of the method: as §1
# [17] = molecular target: Gal(b1-4)GlcNAc(b1-3)Gal(b1-4)GlcNAc(b1-3)Gal(b1-4)GlcNAc
# Summary of the method: as §1
# [18] = molecular target: Gal(b1-4)GlcNAc(b1-3)Gal(b1-4)GlcNAc(b1-3)Gal(b1-4)GlcNAc(b1-2)Man(a1-3)[Gal(b1-4)GlcNAc(b1-3)Gal(b1-4)GlcNAc(b1-3)Gal(b1-4)GlcNAc(b1-2)Man(a1-6)]Man(b1-4)GlcNAc(b1-4)GlcNAc
# Summary of the method: as §1
# [19] = molecular target: Gal(b1-4)GlcNAc(b1-3)Gal(b1-4)GlcNAc(b1-3)[Gal(b1-4)GlcNAc(b1-3)Gal(b1-4)GlcNAc(b1-6)]GalNAc
# Summary of the method: as §1
# [20] = molecular target: Gal3S6S(b1-4)GlcNAc6S
# Summary of the method: as §1
# [21] = molecular target: Gal4S(b1-4)GlcNAc
# Summary of the method: as §1
# [22] = molecular target: Gal4S6S(b1-4)GlcNAc
# Summary of the method: as §1
# [23] = molecular target: Gal6S(b1-3)GlcNAc6S
# Summary of the method: as §1
# [24] = molecular target: Gal6S(b1-4)GlcNAc6S
# Summary of the method: as §1
# [25] = molecular target: GalNAc(a1-3)GalNAc(a1-3)Gal(a1-4)Gal(b1-4)GlcNAc
# Summary of the method: as §1
# [26] = molecular target: GalNAc3S(b1-4)GlcNAc
# Summary of the method: as §1
# [27] = molecular target: GalNAc4S6S(b1-4)GlcNAc
# Summary of the method: as §1
# [28] = molecular target: GlcNAc(b1-2)[GlcNAc(b1-6)]Man(a1-6)[GlcNAc(b1-2)Man(a1-3)]Man(b1-4)GlcNAc(b1-4)[Fuc(a1-6)]GlcNAc
# Summary of the method: as §1
# [29] = molecular target: GlcNAc(b1-3)Gal(b1-3)GalNAc
# Summary of the method: as §1
# [30] = molecular target: GlcNAc(b1-3)Gal(b1-4)GlcNAc(b1-2)Man(a1-3)[GlcNAc(b1-3)Gal(b1-4)GlcNAc(b1-2)Man(a1-6)]Man(b1-4)GlcNAc(b1-4)GlcNAc
# Summary of the method: as §1
# [31] = molecular target: GlcNAc(b1-3)Gal(b1-4)GlcNAc(b1-3)Gal(b1-4)GlcNAc(b1-2)Man(a1-3)[GlcNAc(b1-3)Gal(b1-4)GlcNAc(b1-3)Gal(b1-4)GlcNAc(b1-2)Man(a1-6)]Man(b1-4)GlcNAc(b1-4)GlcNAc
# Summary of the method: as §1
# [32] = molecular target: GlcNAc(b1-3)Gal(b1-4)GlcNAc(b1-3)Gal(b1-4)GlcNAc(b1-2)[GlcNAc(b1-3)Gal(b1-4)GlcNAc(b1-3)Gal(b1-4)GlcNAc(b1-6)]Man(a1-6)[GlcNAc(b1-3)Gal(b1-4)GlcNAc(b1-3)Gal(b1-4)GlcNAc(b1-2)Man(a1-3)]Man(b1-4)GlcNAc(b1-4)[Fuc(a1-6)]GlcNAc
# Summary of the method: as §1
# [33] = molecular target: GlcNAc(b1-4)GlcNAc(b1-4)GlcNAc
# Summary of the method: as §1
# [34] = molecular target: GlcNAc6S(b1-3)Gal(b1-4)GlcNAc
# Summary of the method: as §1
# [35] = molecular target: Man(a1-2)Man(a1-3)[Man(a1-6)]Man(a1-6)[Man(a1-2)Man(a1-3)]Man(b1-4)GlcNAc(b1-4)GlcNAc
# Summary of the method: as §1
# [36] = molecular target: Man(a1-2)Man(a1-6)[Man(a1-3)]Man(a1-6)[Man(a1-2)Man(a1-2)Man(a1-3)]Man(b1-4)GlcNAc(b1-4)GlcNAc
# Summary of the method: as §1
# [37] = molecular target: Neu5Ac(a2-3)Gal(b1-3)[GlcNAc(b1-6)]GalNAc
# Summary of the method: as §1
# [38] = molecular target: Neu5Ac(a2-3)Gal(b1-4)GlcNAc(b1-2)Man
# Summary of the method: as §1
# [39] = molecular target: Neu5Ac(a2-3)Gal(b1-4)GlcNAc(b1-2)[Neu5Ac(a2-3)Gal(b1-4)GlcNAc(b1-6)]Man(a1-6)[Neu5Ac(a2-3)Gal(b1-4)GlcNAc(b1-2)Man(a1-3)]Man(b1-4)GlcNAc(b1-4)GlcNAc
# Summary of the method: as §1
# [40] = molecular target: Neu5Ac(a2-3)Gal(b1-4)GlcNAc(b1-3)Gal(b1-4)GlcNAc(b1-3)Gal(b1-4)GlcNAc
# Summary of the method: as §1
# [41] = molecular target: Neu5Ac(a2-3)[GalNAc(b1-4)]Gal(b1-4)GlcNAc(b1-3)GalNAc
# Summary of the method: as §1
# [42] = molecular target: Neu5Ac(a2-6)Gal(b1-4)GlcNAc(b1-2)Man
# Summary of the method: as §1
# [43] = molecular target: Neu5Ac(a2-6)Gal(b1-4)GlcNAc(b1-3)Gal(b1-3)GlcNAc
# Summary of the method: as §1
# [44] = molecular target: Neu5Ac(a2-8)Neu5Ac(a2-3)[Gal(b1-3)GalNAc(b1-4)]Gal(b1-4)Glc
# Summary of the method: as §1
# [45] = molecular target: Neu5Ac(a2-8)Neu5Ac(a2-3)[GalNAc(b1-4)]Gal(b1-4)Glc
# Summary of the method: as §1
# [46] = molecular target: Neu5Ac(a2-8)Neu5Ac(a2-8)Neu5Ac(a2-3)[GalNAc(b1-4)]Gal(b1-4)Glc
# Summary of the method: as §1
# [47] = molecular target: Neu5Gc(a2-3)Gal(b1-3)[Fuc(a1-4)]GlcNAc
# Summary of the method: as §1
# [48] = molecular target: Neu5Gc(a2-3)Gal(b1-4)Glc
# Summary of the method: as §1
# [49] = molecular target: Neu5Gc(a2-6)Gal(b1-4)GlcNAc
# Summary of the method: as §1
binder,measurement,setting,value
B1,glycan array binding signal (z-score),[1],5.82
same,glycan array binding signal (z-score),[2],3.8
same,glycan array binding signal (z-score),[3],-0.497
same,glycan array binding signal (z-score),[4],-0.446
same,glycan array binding signal (z-score),[5],-0.12
same,glycan array binding signal (z-score),[6],-0.094
same,glycan array binding signal (z-score),[7],-0.041
same,glycan array binding signal (z-score),[8],0.271
same,glycan array binding signal (z-score),[9],0.057
same,glycan array binding signal (z-score),[10],-0.291
same,glycan array binding signal (z-score),[11],-0.392
same,glycan array binding signal (z-score),[12],-0.346
same,glycan array binding signal (z-score),[13],0.625
same,glycan array binding signal (z-score),[14],0.091
same,glycan array binding signal (z-score),[15],-0.114
same,glycan array binding signal (z-score),[16],4.98
same,glycan array binding signal (z-score),[17],0.154
same,glycan array binding signal (z-score),[18],4.44
same,glycan array binding signal (z-score),[19],2.83
same,glycan array binding signal (z-score),[20],6.21
same,glycan array binding signal (z-score),[21],-0.339
same,glycan array binding signal (z-score),[22],2.65
same,glycan array binding signal (z-score),[23],3.95
same,glycan array binding signal (z-score),[24],2.56
same,glycan array binding signal (z-score),[25],0.168
same,glycan array binding signal (z-score),[26],-0.522
same,glycan array binding signal (z-score),[27],6.54
same,glycan array binding signal (z-score),[28],-0.377
same,glycan array binding signal (z-score),[29],-0.436
same,glycan array binding signal (z-score),[30],-0.424
same,glycan array binding signal (z-score),[31],3.17
same,glycan array binding signal (z-score),[32],1.33
same,glycan array binding signal (z-score),[33],-0.147
same,glycan array binding signal (z-score),[34],-0.104
same,glycan array binding signal (z-score),[35],-0.065
same,glycan array binding signal (z-score),[36],0.275
same,glycan array binding signal (z-score),[37],-0.075
same,glycan array binding signal (z-score),[38],4.34
same,glycan array binding signal (z-score),[39],0.027
same,glycan array binding signal (z-score),[40],-0.461
same,glycan array binding signal (z-score),[41],-0.206
same,glycan array binding signal (z-score),[42],0.729
same,glycan array binding signal (z-score),[43],-0.368
same,glycan array binding signal (z-score),[44],0.256
same,glycan array binding signal (z-score),[45],-0.131
same,glycan array binding signal (z-score),[46],0.212
same,glycan array binding signal (z-score),[47],-0.266
same,glycan array binding signal (z-score),[48],-0.241
same,glycan array binding signal (z-score),[49],-0.317
